Hits are enriched below; roughly 1.8% of the tested compounds scored in any of these assays.
LYPLA2 counter – LYPLA2 inhibitors, primary screen, counter-screen for PME1 inhibitor project, biochemical, fluorescence polarization, FP-Rh probe ABPP; Acyl-protein thioesterase 2 (Homo sapiens), O95372; recombinant LYPLA2; inhibition, % at 5.9 µM; 0.38% of 320,000 active;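 active = inhibition above the screen-wide mean plus 3 SD, limit set per campaign, cut at about 26% in these data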
Target sequence (O95372 whole entry, looked up): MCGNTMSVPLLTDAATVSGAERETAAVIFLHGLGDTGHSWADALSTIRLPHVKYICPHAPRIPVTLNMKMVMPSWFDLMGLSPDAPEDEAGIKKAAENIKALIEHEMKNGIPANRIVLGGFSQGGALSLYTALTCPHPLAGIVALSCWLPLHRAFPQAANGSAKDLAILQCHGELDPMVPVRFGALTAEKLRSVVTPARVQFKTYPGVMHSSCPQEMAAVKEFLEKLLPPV
LYPLA1 inh – LYPLA1 inhibitors, primary screen, counter-screen for PME1 inhibitor project, biochemical, fluorescence polarization, FP-Rh probe ABPP; recombinant LYPLA1; Acyl-protein thioesterase 1 (Homo sapiens), O75608; 0.16% of 320,000 active; inhibition, % at 5.9 µM;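 active = inhibition above the mean of all tested compounds plus 3 SD, set per campaign, cut at about 14% in these data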;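 also: inhibitors block serine hydrolase probe labeling of LYPLA1 so polarization falls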
PAD4 FP inh – human PAD4 inhibitors, primary screen, biochemical, fluorescence polarization, 1536-well format. inhibition, % at 6.36 µM. 0.41% of 330,000 active. Protein-arginine deiminase type-4 (Homo sapiens), Q9UM07. recombinant PAD4, RCA probe fluorescence polarization;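 active = percent inhibition above a cutoff equal to the mean of all tested compounds plus 3 SD, cut at about 15% in these data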
Fam108B counter – mouse Fam108B serine hydrolase inhibitors, primary screen, counter-screen for RBBP9 inhibitor project, biochemical, fluorescence polarization; recombinant Fam108B, FP-Rh probe fluorescence polarization; inhibition, % at 9.51 µM; 0.33% of 300,000 active; AID 1947, 2009;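 active = inhibition above the screen mean inhibition plus 3 SD, computed separately per campaign, cut at about 18% in these data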;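 also: inhibitors lower polarization as less probe binds the enzyme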
GSTO1 inh – inhibitors of recombinant GSTO1, primary screen, counter-screen for RBBP9 inhibitor project, biochemical, fluorescence polarization | activity-based probe fluorescence polarization | Glutathione S-transferase omega-1 (Homo sapiens), P78417 | AID 1974, 2009 | 1.1% of 300,000 active | inhibition, % at 5.96 µM;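 active = inhibition above the campaign mean inhibition plus 3 SD, cut at about 35% in these data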
Target sequence (P78417 whole entry, looked up): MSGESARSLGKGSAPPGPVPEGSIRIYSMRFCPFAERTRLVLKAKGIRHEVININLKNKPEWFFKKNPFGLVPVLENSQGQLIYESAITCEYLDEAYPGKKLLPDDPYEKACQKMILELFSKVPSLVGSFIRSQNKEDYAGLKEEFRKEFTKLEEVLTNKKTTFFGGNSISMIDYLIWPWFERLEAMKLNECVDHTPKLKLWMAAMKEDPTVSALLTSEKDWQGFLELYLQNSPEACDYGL
PME-1 inh – PME-1 inhibitors via competitive probe labeling, primary screen, biochemical, fluorescence polarization, FP-Rh probe, HTS; recombinant PME-1; inhibition, % at 5.9 µM; 0.53% of 320,000 active;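 active = inhibition above the campaign mean of all compounds plus 3 SD, cut at about 26% in these data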;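 also: competitive labeling of PME-1 active site by serine hydrolase directed probe; inhibitors block probe labeling so polarization falls and inhibition rises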
GSTO1 confirm – GSTO1 inhibitor hit confirmation, counter-screen for RBBP9 inhibitor project, biochemical, fluorescence polarization, triplicate; shares compounds with GSTO1 inh; recombinant GSTO1, probe fluorescence polarization; inhibition, % at 5.96 µM; 54% of 2,400 active;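 active = inhibition above the primary screen's cutoff, its mean inhibition plus 3 SD, cut at about 35% in these data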;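 also: loss of polarization as inhibitors block binding of rhodamine sulfonate ester activity probe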
PAD4 confirm – human PAD4 inhibitors, confirmation, biochemical, fluorescence polarization; AID 488796, 2010; 28% of 1,200 active; shares compounds with PAD4 FP inh; inhibition, % at 6.36 µM; recombinant PAD4, RCA probe fluorescence polarization;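 active = mean inhibition across replicates above the hit cutoff set by the earlier primary screen, cut at about 15% in these data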;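 also: inhibitors block active-site labeling by the probe so polarization falls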
Large screens that a line does not name were inactive (follow-up assays come after a bar, where shown).

CCOc1ccc(NC(=O)N2CCC(NC(=O)C(Cc3ccccc3OC)NC(C)=O)CC2)cc1 (configuration not stated)	none
Cc1cccc(NC(=O)CCNC(=O)c2ccccc2)c1	none
CCc1cc(SC#N)cc(C)c1NC(=O)CCl	PAD4 FP inh 20.6, GSTO1 inh 72.4 | GSTO1 confirm 74.5 | PAD4 confirm inactive
CCCC[n+]1ccn(-c2nc3ccccc3nc2[N-]S(=O)(=O)c2ccc(Br)cc2)c1	none
Cc1ccc(OCC(=O)Nc2oc(-c3ccccc3)c(-c3ccccc3)c2C#N)cc1	none
CCOc1ccc(S(=O)(=O)Nc2cc(Sc3ncn[nH]3)c3oc(=O)sc3c2)cc1	PAD4 FP inh 18.5, GSTO1 inh 47.2 | GSTO1 confirm inactive | PAD4 confirm inactive
CC(NC(=O)Nc1ccc(O)cc1)(C(F)(F)F)C(F)(F)F	PAD4 FP inh 64.3, GSTO1 inh 43.8 | GSTO1 confirm inactive | PAD4 confirm inactive
CCN(CC)S(=O)(=O)c1ccc(C)c(NS(=O)(=O)c2cc(/C=C/C(=O)O)cc(OC)c2OC)c1	PAD4 FP inh 52.6, GSTO1 inh 39.0 | GSTO1 confirm inactive | PAD4 confirm inactive
COc1ccc(C2C(C#N)=C(N)Oc3c2c(-c2ccccc2)nn3-c2ccccc2)c(OC)c1OC (configuration not stated)	PAD4 FP inh 25.1, GSTO1 inh 47.2 | GSTO1 confirm inactive | PAD4 confirm inactive
COc1ccc(/C=C(\C#N)C(=O)Nc2cccc(C)n2)cc1	none
O=C1C=C(Nc2ccccc2O)c2ccccc2C1=O	PAD4 FP inh 64.6, GSTO1 inh 71.5 | GSTO1 confirm 73.6 | PAD4 confirm 31.2
COc1cc(NC(C)CCCN)c2ncccc2c1 (configuration not stated)	PAD4 FP inh 35.5, GSTO1 inh 47.5 | GSTO1 confirm inactive | PAD4 confirm inactive
CC1(C)Nc2ccc(O)cc2-c2c1ssc2=S	PAD4 FP inh 41.1, GSTO1 inh 63.0 | GSTO1 confirm inactive | PAD4 confirm 17.5
O=C(COC(=O)c1ccc([N+](=O)[O-])s1)Nc1ccccc1	PAD4 FP inh 33.4, GSTO1 inh 64.8 | GSTO1 confirm inactive | PAD4 confirm inactive
CCN(c1ccccc1)S(=O)(=O)c1nnc(NC(=O)c2ccccc2OC)s1	none
COc1ccc(C(c2c(C)[nH]n(-c3ccccc3)c2=O)c2c(C)[nH]n(-c3ccccc3)c2=O)cc1OC	PAD4 FP inh 68.9, GSTO1 inh 69.3 | GSTO1 confirm inactive | PAD4 confirm inactive
O=[N+]([O-])c1cc(Cc2ccccc2)cc(C=Nc2ccc(N3CCOCC3)cc2)c1O	PAD4 FP inh 24.4, GSTO1 inh 68.7 | GSTO1 confirm inactive | PAD4 confirm inactive
O=c1cc(-c2ccc(F)cc2)[nH][nH]1	PAD4 FP inh 59.5, GSTO1 inh 41.2 | GSTO1 confirm inactive | PAD4 confirm inactive
CN1CCc2cc3c(c4c2[C@H]1[C@H](O)c1ccccc1-4)OCO3	PAD4 FP inh 37.0, GSTO1 inh 68.7 | GSTO1 confirm inactive | PAD4 confirm 34.5
COc1ccc(N=Nc2ccc(O)c3ncccc23)cc1	none
CCn1ccnc1CN(C)C(=O)C1CCC(=O)N(Cc2cccc(F)c2)C1 (configuration not stated)	none
CCCCN1C(=O)C(=O)N(CC(=O)Nc2sc(CC)cc2C(=O)OCC)C1=O	none
COC(=O)C(N)Cc1ccc(O)cc1 (configuration not stated)	none
O=C(O)c1cc([N+](=O)[O-])ccc1Nc1ccccc1	none
O=C(CC1Nc2cccc3cccc(c23)NC1=O)Nc1ccccc1 (configuration not stated)	PAD4 FP inh 25.2, GSTO1 inh 37.6 | GSTO1 confirm inactive | PAD4 confirm inactive
CCC(NC(=O)Nc1ccc(O)cc1)(C(F)(F)F)C(F)(F)F	PAD4 FP inh 46.2, GSTO1 inh 57.3 | GSTO1 confirm inactive | PAD4 confirm inactive
COc1ccc(-c2cc(=O)[nH][nH]2)cc1OC	PAD4 FP inh 64.5, GSTO1 inh 66.1 | GSTO1 confirm inactive | PAD4 confirm inactive
Cc1ccc(-c2csc(NCCn3c(-c4ccncc4)nc4ccccc43)n2)cc1	none
Cc1nn(-c2ccccc2)c2[nH]c(=O)c(CNc3ccc(N4CCOCC4)cc3)cc12	PAD4 FP inh 20.4, GSTO1 inh 38.7 | GSTO1 confirm inactive | PAD4 confirm inactive
CCc1ccc(OCC(=O)N/N=C2\CC(=O)c3ccccc32)cc1	PAD4 FP inh 24.6, GSTO1 inh 61.2 | GSTO1 confirm inactive | PAD4 confirm inactive
CC(C)(O)c1cc2ccc(C#CCCN3C(=O)c4ccccc4C3=O)cc2c(=O)o1	none (no result: LYPLA2 counter, LYPLA1 inh, Fam108B counter, GSTO1 inh, PME-1 inh)
COc1cccc(OC)c1C(=O)Nc1ccc(N2CCN(C(=O)c3cccs3)CC2)cc1	none
COc1cc(/C=C2/C(=O)N(c3ccc([N+](=O)[O-])cc3)N=C2N2CCOCC2)ccc1O	PAD4 FP inh 70.0, GSTO1 inh 89.4 | GSTO1 confirm inactive | PAD4 confirm inactive
Cc1ccc(C(=O)NCC(=O)N2CCCN(C)CC2)cc1C	none (no result: LYPLA2 counter, LYPLA1 inh, Fam108B counter, GSTO1 inh, PME-1 inh)
CCN(CC)c1ccc(/C=C2/C(=O)N(c3ccc([N+](=O)[O-])cc3)N=C2N2CCOCC2)cc1	none
CCCCn1c(N)c(N(CCOC)C(=O)c2cccc(-n3cnnn3)c2)c(=O)[nH]c1=O	none
O=[N+]([O-])c1ccc(Oc2ccc(S(=O)(=O)Nc3ccccc3)cc2)cc1	none
O=C(O)CN1C(=O)/C(=C\c2ccccc2OCc2ccc(F)cc2)SC1=S	none
CN1CC(=O)N2Cc3[nH]c4ccccc4c3C[C@H]2C1=O	none
O=c1[nH]c(C(F)(F)F)nc2ccc3ccccc3c12	none
CN(C)c1ccc(N=Cc2cccn2C)cc1	PAD4 FP inh 25.1, GSTO1 inh 82.9 | GSTO1 confirm inactive | PAD4 confirm inactive
O=C(O)/C=C\C(=O)Nc1ccc(N2CCN(c3ccc(F)cc3)CC2)cc1	PAD4 FP inh 23.7, GSTO1 inh 58.5 | GSTO1 confirm inactive | PAD4 confirm inactive
COc1ccc(N2CCN(CCCNC(=O)CCCn3c(=O)[nH]c4ccsc4c3=O)CC2)cc1	none
Cc1nc(C(=O)NC2CC2)sc1C1(C)CC(c2cccc([N+](=O)[O-])c2)=NO1 (configuration not stated)	none
Nn1cnnc1N/N=C/c1ccc(Cl)c([N+](=O)[O-])c1	PAD4 FP inh 56.0, GSTO1 inh 38.8 | GSTO1 confirm inactive | PAD4 confirm inactive

Bioassay records (PubChem)
